Pf growth 96h – P. falciparum growth inhibition at 96 hours; P. falciparum luciferase reporter growth, 96 h; Potency, µM (titrated, usually from 28.7 µM), hits mostly inhibitors; 320,000 compounds, 6.9% hits; AID 504834
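Infected RBCs, 2% Hct / 0.05% parasitemia final; luciferase-reporter P. falciparum; cpd 96 h, 37 C, 5% CO2; luciferase detection reagent; luminescence.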
Pf growth 48h – P. falciparum growth inhibition at 48 hours (one generation); P. falciparum luciferase growth in erythrocytes, 48 h; Potency, µM (titrated, usually from 28.7 µM), usual class: inhibitors; 310,000 compounds, 5.9% hits
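Parasite viability was followed by luminescence of a genomically integrated firefly luciferase. Cultures held 0.1% parasitemia at 2% hematocrit (final), incubated under 5% CO2 at 37 C.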
CHX counter – affects cycloheximide protein synthesis inhibition readout, counter-screen. cell reporter, cycloheximide protein synthesis inhibition counterscreen. 300,000 compounds, 12% hits. max response, %. AID 2314; in the data active = max response mostly above about 13%, no sharp cut-off; inactive = mostly below about 14%; note: read at 38.3 µM for the half of the compounds with a filed dose
Shiga toxin inh – blocks Shiga toxin action in Vero cells | Vero cells, Shiga toxin protein synthesis inhibition reporter | inhibition, % at 38.7 µM | 290,000 compounds, 9.2% hits; in the data active = inhibition mostly above about 28%, no sharp cut-off; inactive = mostly below about 43%
Of the large screens only hits and unclear results are named; the others gave an inactive call. An excerpt weighted towards active compounds, which were near 21% of everything screened. Unless noted, calls come from the whole dose curve; as a rule, active = well fitted inhibition curve with a large enough effect; inconclusive = small, poorly fitted or top-dose-only effect, or another doubt; inactive = no such curve, though single readings can be large or run the other way.

Cc1ccc(F)cc1NC(=O)CN1C(=O)NC2(CCCc3ccccc32)C1=O (stereo not given)	none (no result: CHX counter, Shiga toxin inh)
CCOC(=O)c1[nH]c2c(c1-c1ccccc1)C(=O)CC(c1ccc(OC)c(OC)c1)C2 (stereo not given)	Pf growth 96h 10µM, Pf growth 48h inconclusive, CHX counter 15
Cc1cnc(NC(=O)C2CCC(C(C)(C)C)CC2)s1 (stereo not given)	Pf growth 96h inconclusive, CHX counter 20
CCCn1cnc2cc(NCc3cccc(OC)c3)ccc21	Pf growth 48h inconclusive, CHX counter 24, Shiga toxin inh 35 (no result: Pf growth 96h)
COc1ccccc1-c1ccc(SCc2ccc(C)cc2)nn1	CHX counter 32.2, Shiga toxin inh 76.4
Nc1ccccc1SCc1ccccc1Cl	CHX counter 25, Shiga toxin inh 56
Cc1ccc(Nc2cccccc2=O)cc1	CHX counter 15.6 (no result: Pf growth 96h)
CC(C)Oc1cccc(C2NC(=O)c3ccccc3O2)c1 (stereo not given)	Pf growth 96h inconclusive
CCc1onc(C)c1C(=O)Nc1ccc2c(c1)OCO2	none
CC(C)CNC(=S)NNC(=O)c1ccc2c(c1)OCO2	none (no result: Pf growth 96h)
CCCN1CCc2nc(SCC(=O)Nc3ccc(C)c(Cl)c3)[nH]c(=O)c2C1	none
O=C(Nc1ccc(Br)cc1)N1CCCCCC1	CHX counter 55, Shiga toxin inh 98
CN(C)S(=O)(=O)c1cccc(-c2nn(-c3ccccc3)cc2/C=C2\SC(=S)NC2=O)c1	Pf growth 96h 2.62µM, Pf growth 48h 4.65µM
COCCCN1C(=O)c2ccc(C(=O)OCC(=O)N3CCN(c4ccccc4)CC3)cc2C1=O	none (no result: CHX counter, Shiga toxin inh)
COc1ccc(OCC(O)Cn2c(=N)n(CCN3CCCCC3)c3ccccc32)cc1 (stereo not given)	Pf growth 96h inconclusive, Pf growth 48h 4.7µM
Cc1cc(C)n(-c2ccc(C(=O)Nc3ccccn3)cc2)n1	CHX counter 38, Shiga toxin inh 65
Cc1nc2ccc(C(=O)Nc3cccc([N+](=O)[O-])c3)cc2s1	Pf growth 48h inconclusive, CHX counter 29.7, Shiga toxin inh 101.1
COC(=O)c1cccc(N(C(=O)c2ccco2)C(C(=O)NC2CCCC2)c2ccc(N3CCOCC3)cc2)c1 (stereo not given)	Pf growth 48h 10µM
CC(C)[C@H](NC(=O)C1CCN(S(=O)(=O)c2ccc(F)cc2)CC1)C(=O)NCc1ccco1	none
C/C(=N/NC(=O)c1cnccn1)c1cccs1	CHX counter 40, Shiga toxin inh 93
COc1ccc(N2C(=O)CC(Sc3nnnn3-c3ccc(F)cc3)C2=O)cc1 (stereo not given)	Pf growth 96h inconclusive
COc1ccc(OC)c(S(=O)(=O)N2CCC(C(=O)Nc3cc(C)ccc3C)CC2)c1	Pf growth 96h 13µM (no result: Pf growth 48h)
CCOC(=O)Cc1csc(NC(=O)/C=C\c2ccccc2Cl)n1	CHX counter 22.9, Shiga toxin inh 53.0
COc1ccc(C(C)=O)cc1COC(=O)C1CC(=O)N(Cc2ccccc2)C1 (stereo not given)	none
Cc1ccccc1C(=O)OCC(=O)NCC1COc2ccccc2O1 (stereo not given)	none (no result: CHX counter, Shiga toxin inh)
COc1ccc(/C(N)=N/OC(=O)CSc2ccc(C)cc2)cc1	none (no result: Pf growth 48h)
Cc1ccc(S(=O)(=O)Cn2nnnc2C(C(C)C)N2CCC(C(N)=O)CC2)cc1 (stereo not given)	Pf growth 96h inconclusive
COc1ccc(N(C(=O)CNC(=O)c2cccs2)C(C(=O)NCC2CCCO2)c2ccc(OC)c(OC)c2)cc1 (stereo not given)	Pf growth 96h inconclusive, Pf growth 48h inconclusive
COc1ccc(NC(=O)c2ccc3c(c2)n(C)c(=O)n3C)cc1	Pf growth 96h inconclusive
Cc1nc2cc(OCc3cc(C(=O)NC(C)c4cnn(C)c4)no3)ccc2s1 (stereo not given)	Pf growth 96h inconclusive, Pf growth 48h inconclusive
CC1(C)Cc2c(c(N3CCOCC3)nc3sc(C(N)=O)c(N)c23)CO1	none
CCN(CC)CCCNC(=O)c1cn(CC)c2ccc(S(=O)(=O)N3CCc4ccccc4C3)cc2c1=O	Pf growth 96h inconclusive
Cc1ccccc1OCc1nnc(SCC(=O)NCc2ccccc2)n1C	none (no result: Pf growth 96h)
NS(=O)(=O)c1ccc(CCNC(=O)c2ccc([N+](=O)[O-])s2)cc1	Pf growth 96h inconclusive, Pf growth 48h inconclusive
COc1ccc(CC(=O)NNC(=O)c2nn(Cc3ccccc3)c(=O)c3ccccc23)cc1OC	Pf growth 96h inconclusive, Pf growth 48h 3.3µM
COc1ccccc1-n1cc(-c2ccc(C)cc2)[nH]c1=S	Pf growth 48h inconclusive, CHX counter 23, Shiga toxin inh 32
[O-][N+]1=C(c2cccs2)CN(O)C1	Pf growth 96h 1.7µM
CC(C)c1onc(C(=O)N(C)C2CCCCC2)c1[N+](=O)[O-]	Pf growth 48h inconclusive, CHX counter 26
Cc1ccc(C(=O)C2CCN(CC(=O)N3CCN(c4ccc(F)cc4)CC3)CC2)cc1	Pf growth 96h inconclusive
C(=C\c1nc(-c2ccccc2)no1)/c1ccccc1	Pf growth 96h inconclusive, CHX counter 29.7, Shiga toxin inh 47.8
CCC(=O)N1CCN(c2ccccc2NC(=S)NC(=O)c2cccc([N+](=O)[O-])c2)CC1	none
O=C(N/N=C/c1cn(-c2ccccc2)nc1-c1cc2ccccc2o1)c1ccncc1	CHX counter 84.7, Shiga toxin inh 131.9
COc1cc(NC(=O)C/C(C)=N/NC(=O)c2cccc(O)c2)c(OC)cc1Cl	CHX counter 30, Shiga toxin inh 129
CC(C)[C@H](NC(=O)N1CC(=O)Nc2ccccc21)C(=O)N[C@@H](Cc1ccccc1)C(=O)O	none
Cc1ccc(NNC(=O)C(O)(c2cccc(C(F)(F)F)c2)c2cccc(C(F)(F)F)c2)cc1	Pf growth 96h inconclusive, Pf growth 48h 13µM
CCC(=O)N1CCN=C1SCc1cccc(C(F)(F)F)c1	none
COc1ccc(CNC(=O)c2c(-c3c(F)cccc3Cl)noc2C)cc1	none
CC1CCC/C(=C\Nc2ccc3c(c2)OCO3)C1=O (stereo not given)	CHX counter 33, Shiga toxin inh 51 (no result: Pf growth 48h)
O=C1NC(=O)/C(=C\c2ccc(N3CCOCC3)o2)N1	Pf growth 96h inconclusive, Pf growth 48h 7.4µM
CC[C@@]1([C@@H]2O[C@@H]([C@H]3O[C@@](O)(CO)[C@H](C)C[C@@H]3C)C[C@@H]2C)CC[C@H]([C@]2(C)CC[C@]3(C[C@H](O)[C@@H](C)[C@@H]([C@@H](C)[C@@H](OC)C(C)C(=O)O)O3)O2)O1 (stereo not given in full)	none (no result: Pf growth 96h, Pf growth 48h)
N/C(=N\OC(=O)c1ccc2ccccc2c1)c1cccc([N+](=O)[O-])c1	Pf growth 96h inconclusive, CHX counter 39, Shiga toxin inh active
CC1(C)COC(c2coc3ccccc3c2=O)OC1	CHX counter 46, Shiga toxin inh 87
CCNc1nn2ccccc2c1/C=C(\C#N)C(=O)OCC	none
O=S(=O)(c1ccc(Cl)cc1)N1CCN(C2CCCCCC2)CC1	none (no result: Pf growth 96h)
CC1=NN(c2ccccc2)C(=O)/C1=C\C=C\c1ccccc1	Pf growth 96h 12µM, Pf growth 48h inconclusive
COc1ccc(C(=S)N2CCOCC2)cc1OC(=O)c1cc([N+](=O)[O-])c(C)c([N+](=O)[O-])c1	none
COC(=O)c1ccc(NC(=O)C2CC(=O)N(c3ccc(C)cc3)C2)cc1 (stereo not given)	CHX counter 17
O=C(CCc1nc2ccccc2c(=O)[nH]1)NNC(=O)COc1ccccc1Cl	none (no result: CHX counter, Shiga toxin inh)
CCNC(=S)N1CCN(c2ccc([N+](=O)[O-])cc2)CC1	Pf growth 96h 6.6µM, Pf growth 48h 12µM
CC(=O)Nc1sc2c(c1C(N)=O)CCN(Cc1ccccc1)C2	none
Cc1[nH]n(-c2ccccc2)c(=O)c1N=Nc1c(O)cc(S(=O)(=O)N(C)C)c2ccccc12	Pf growth 96h 4.1µM, Pf growth 48h 3.3µM (no result: CHX counter, Shiga toxin inh)
Cc1ccc(/C=N/NC(=O)c2ccccc2OCc2cccc(Br)c2)o1	Pf growth 96h inconclusive, CHX counter 15.2
COc1ccc(C(=O)CCS(=O)(=O)c2ccc(C)cc2)cc1OC	none
Cc1cccc(NC(=S)Nc2ccc(N3CCOCC3)cc2)c1C	CHX counter 13
COC(=O)c1ccccc1S(=O)(=O)N1CCC(NC(=O)c2ccccc2)CC1	Pf growth 48h inconclusive
CCO[C@@H]1OC(C(=O)NCc2ccccc2)=C[C@H](c2cn(C(C)=O)c3ccccc23)[C@H]1CCCO	Pf growth 96h 4.1µM, Pf growth 48h 5.2µM
